# D2 PAM-1: D2 dopamine receptor (human) potentiation | AID 485347 | potentiation, % at 10 µM | 340,000 compounds, 0.34% hits | P14416 | HEK293 T-REx D2, calcium flux, EC20 dopamine potentiation;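 active means potentiation over 3 SD above the plate norm, cut at about 30% in these data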; further: 0% is about no effect
#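 Potentiation of an EC20 dopamine calcium response is measured in a force-coupled, tetracycline-inducible Hek293 Trex D2 line. Compound-only kinetic reads over 180 s flag agonists before dopamine addition.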
# D2 ag-1: human D2 receptor agonism in beta-arrestin assay | P14416 | DiscoveRx PathHunter D2 beta-arrestin, luminescence, 90 min; 100% = 57 uM dopamine signal | activation, % (concentration not given with the values) | 360,000 compounds, 0.084% hits | AID 624465; in the data active means activation above about 40%; inconclusive means between about 15% and that limit
#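 DiscoveRx PathHunter D2 beta-arrestin cells (2,100/well) attached overnight, then compound-stimulated 90 min at 37 C in HBSS/10 mM HEPES/0.1% Tween-20 buffer; beta-galactosidase complementation read by luminescence after 1 h at ambient temperature. Dopamine 57 uM final (EC100) as control.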
# D2 antag: antagonists of human D2 dopamine receptor; 340,000 compounds, 2% hits; HEK293 TREx D2 cells, calcium flux, dopamine EC80; inhibition, % at 10 µM; P14416; in the data active means inhibition above about 30%; inactive means below that, where a call was filed; further: 0% is about no effect
#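 Compounds are added to dye-loaded, induced HEK293 T-REx cells coupled to calcium release via D2; after a 3 min kinetic read an EC80 dopamine stimulus is given and fluorescence is recorded for 3 more min.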
# D2 PAM-2: potentiates the human D2 dopamine receptor allosterically. 360,000 compounds, 0.23% hits. potentiation, % (test concentration not listed). DiscoveRx D2 beta-arrestin cells, luminescence, 90 min; 100% = 57 uM dopamine signal; in the data active means potentiation above about 50%; inconclusive means mostly about 30% to 49%
#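 D2 cells co-treated with compound plus 50 nM dopamine (EC20) for 90 min at 37 deg C to detect potentiation. Beta-arrestin recruitment was read as enzyme-fragment luminescence after 1 h at ambient temperature. Full response was set by 57 uM dopamine.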
# D2 ag-2: activates the human D2 dopamine receptor; 340,000 compounds, 0.53% hits; HEK293 T-REx D2 cells, calcium flux agonist mode; P14416; activation, % at 2 µM;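 active means activation over 3 SD above normal in the single-dose calcium agonist read, cut at about 30% in these data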; further: 0% is about no effect
#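 Agonism is scored from calcium flux in a force-coupled, inducible HEK293 cell line expressing D2, read kinetically for 180 s after compound addition against dopamine controls.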
# D3 arrestin ag: confirmation of human D3 dopamine receptor agonists, beta-arrestin. shares compounds with D2 ag-2. DiscoveRx D3 beta-arrestin cells, luminescence, 90 min. Potency, µM (titrated, usually from 76.9 µM), inactives show at the top dose activation, most hits filed as activators. 2,300 compounds, 4% hits;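 further: potency means the concentration at half of the fitted maximal effect; 100% = dopamine control response; nearly all actives have a fitted effect of over 70% in size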
# Target sequence (P35462 whole entry, looked up): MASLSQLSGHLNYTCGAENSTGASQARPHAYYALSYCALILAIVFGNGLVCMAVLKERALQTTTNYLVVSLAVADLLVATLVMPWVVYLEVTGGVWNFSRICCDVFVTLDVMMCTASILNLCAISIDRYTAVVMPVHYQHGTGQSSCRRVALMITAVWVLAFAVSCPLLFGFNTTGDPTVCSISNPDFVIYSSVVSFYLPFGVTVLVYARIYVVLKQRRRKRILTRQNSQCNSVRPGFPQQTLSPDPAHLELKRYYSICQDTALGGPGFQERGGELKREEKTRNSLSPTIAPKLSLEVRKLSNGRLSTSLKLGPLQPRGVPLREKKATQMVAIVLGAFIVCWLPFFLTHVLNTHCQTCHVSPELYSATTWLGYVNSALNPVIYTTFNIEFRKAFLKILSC
# D2 ag-3: D2 receptor agonism, beta-arrestin counterscreen; shares compounds with D2 ag-2; DiscoveRx PathHunter D2 beta-arrestin, luminescence, 90 min; response scale: percent relative to full dopamine signal; Potency, µM (titrated, usually from 76.9 µM), without a hit: top-dose activation, usual class: activators; 2,300 compounds, 5.9% hits; further: potency means the concentration at half of the fitted maximal effect; % of control where 0% means no effect; nearly all actives have a fitted effect of over 70% in size
# * = called active by the depositor; ? = inconclusive; / = not tested or not shown. Sampled rows, rich in hits. Any-hit rate of the full collection: about 2.4%. Unless noted, the call rests on the fitted dose curve; in most records, active means well fitted activation curve with a large enough effect; inconclusive means small, poorly fitted or top-dose-only effect; inactive means flat fitted curve, though single readings scatter.
SMILES,D2 PAM-1,D2 ag-1,D2 antag,D2 PAM-2,D2 ag-2,D3 arrestin ag,D2 ag-3
Cn1c(/C(C#N)=C/c2ccc(C(F)(F)F)cc2)nc2ccccc21,8,/,/,/,1,/,/
O=C(COc1coc(CN2CCN(c3ccccc3)CC2)cc1=O)Nc1ccccc1,-6,9,26,-31,46*,11%,18%
Cc1ccccc1OCCSc1nc2ccc(NC(=O)c3cccc(F)c3)cc2s1,1,/,/,/,-2,/,/
CCOC(=O)N1CCC(N2CCCC(C(=O)c3cccc(OC)c3)C2)CC1 (stereo not given),-24,3,40*,-30,50*,-10%,3%
O=C(O)c1cc(N/N=C/c2ccc(N3CCOCC3)s2)ccc1Cl,20,11,-17,22,0,/,/
O=C(c1cncc(Br)c1)N1CCN(c2ccc(N3CCOCC3)nn2)CC1,-2,-3,18,-5,0,/,/
CC1=NN(c2ccccc2)C(c2ccco2)C1 (stereo not given),/,-6,/,-6,/,/,/
CCc1noc(C)c1C(=O)NNC(=O)c1cc(OC)cc(OC)c1,-8,0,-21,-1,2,-3%,-4%
O=S(=O)(CCN1CCN(c2ccccn2)CC1)c1ccc(Cl)cc1Cl,-6,3,12,-9,50*,19%,11%
CCOC(=O)c1c(NC(=S)Nc2ccccc2)sc2c1CCN(CC)C2,-14,0,-3,-23,8,-17%,-2%
CN(c1ccc(C(=O)N2CCN(Cc3ccccc3)CC2)cc1)S(=O)(=O)c1ccccc1,-24,?,61*,10,67*,2%,?
COc1ccc(CC(=O)OC(C)C(=O)c2ccc(C)cc2)cc1 (stereo not given),2,-6,1,-2,2,/,/
O=C(CN1CCN(Cc2ccccc2)CC1)NCCNc1ccc([N+](=O)[O-])cn1,6,-4,-8,-2,1,/,/
COc1ccccc1NC(=O)C1=C(C)Nc2nc(SCc3ccc(Cl)cc3)nn2C1c1ccccc1Cl (stereo not given),14,/,/,/,-1,/,/
COc1ccc2[nH]c3c(=O)n4c(nc3c2c1)SCC4,-4,5,11,13,1,/,/
COc1ccc(/C=N/NC(=O)c2nn(-c3ccccc3)c(=O)c3c(N)scc23)cc1,-3,7,-2,24,0,/,/
CCn1c(=O)c2c(nc3n2CCN3c2ccc(OC)cc2)n(C)c1=O,16,/,/,/,0,/,/
CCc1ccccc1NC(=O)C1CCCN1S(=O)(=O)c1ccc(-c2ccc(=O)[nH]n2)s1 (stereo not given),5,7,-15,-10,10,11%,2%
Cc1cc(C)cc(NC(=O)c2cc(C)nn2C)c1,-14,-5,2,-6,34*,3%,-1%
COc1ccc(C(=O)O)cc1NC(=S)NC(=O)CSc1ccc(Cl)cc1,5,0,6,0,-1,-15%,-4%
C=CC[C@]12CCc3ccccc3C1N(c1ccc(C(=O)OCC)cc1)C2=O (stereo not given in full),3,-3,-11,-6,0,-7%,-4%
COc1cccc(C(=O)O[C@H]2[C@H](Cc3ccccc3)NS(=O)(=O)[C@H]3C[C@@H]4C=C[C@]23O4)c1,/,-3,/,-3,/,/,/
COc1ccc(/C(C)=N/NC(=O)c2nnn(-c3nonc3N)c2-c2cccs2)cc1,15,-5,-8,-9,3,0%,-4%
COc1ccc(S(=O)(=O)N2CCN(Cc3ccc4c(c3)OCO4)CC2)cc1OC,-2,/,/,/,0,/,/
Cc1cccc(Cn2c(CNS(=O)(=O)c3ccc(C(C)C)cc3)nc3cccnc32)c1,8,/,/,/,1,/,/
SMILES,D2 PAM-1,D2 ag-1,D2 antag,D2 PAM-2,D2 ag-2,D3 arrestin ag,D2 ag-3
COc1ccc2c(c1)c1c(c(=O)n(-c3cc(Cl)ccc3C)c(=O)n1Cc1ccc(F)cc1)n2C,3,/,/,/,-1,/,/
COc1ccccc1CNC(=O)COC(=O)c1n[nH]c2ccccc12,-2,-1,-4,-8,-1,/,/
C1=CC2CC1CC2CN1CCN(c2ccccc2)CC1 (stereo not given),-28,?,77*,?,76*,7%,?
CCc1ccc(Oc2c(C(F)(F)F)oc3c(CN4CCCC(C)C4)c(O)ccc3c2=O)cc1 (stereo not given),7,/,/,/,0,/,/
COc1ccc(-n2nc(C(=O)Nc3cc(C)ccn3)c3c4ccccc4n(C)c3c2=O)cc1Cl,-1,/,/,/,1,/,/
COc1ccccc1NC(=O)CSC1=Nc2ccccc2C2=NC(Cc3ccccc3)C(=O)N12 (stereo not given),7,/,/,/,-4,/,/
CC(=O)N1CCc2cc(C(=O)CN3CCN(c4ccccn4)CC3)ccc21,-29,?,93*,24,87*,1.6µM*,1.1µM*
O=C(Nn1cnnc1)c1ccncc1,-4,-2,9,-2,0,-7%,-2%
COc1ccccc1NS(=O)(=O)c1cc(C(=O)NCC(c2ccco2)N2CCCCC2)ccc1C (stereo not given),/,-1,/,-39,/,/,/
COc1ccc(OCCCCn2c(CO)nc3ccccc32)cc1,2,10,74*,3,1,5%,4%
COc1cc(C#Cc2c(-c3cncn3C)n(C)c3ccc(-c4cnc(OC)nc4)cc23)cc(OC)c1,9,3,7,-20,-1,-3%,-3%
O=C(O)c1cc(N/N=C/c2cccs2)ccc1Cl,-1,/,6,/,0,/,/
O=C(Nc1c(C(=O)N2CCOCC2)cnn1-c1ccccc1)c1ccc([N+](=O)[O-])cc1,2,7,-6,-9,0,/,/
COc1ccc(CCNC(=O)CCCn2nc(C)c3sc4ccccc4c3c2=O)c(OC)c1,-2,/,/,/,/,/,/
CC(Oc1ccc(Br)cc1)C(=O)NNC(=O)CCN1CCN(c2ccccc2)CC1 (stereo not given),-15,4,61*,-36,38*,39%,?
Clc1ccc(-n2ncc3c(NCc4ccco4)ncnc32)cc1,-9,1,-22,6,-2,4%,3%
Fc1ccc(Nc2nc(SCc3ccccc3F)nc3ccccc23)cc1,4,/,/,/,0,/,/
CCOC(=O)C1CCN(CC(=O)Nc2c(C(=O)OC)[nH]c3cccc(Cl)c23)CC1,-9,1,14,-15,26,9%,5%
Cc1ccc2occ(CN3CCN(c4ccccc4)CC3)c(=O)c2c1,/,13,67*,-2,13,-5%,25%

# Source: PubChem BioAssay (National Center for Advancing Translational Sciences (NCATS))
